# Records with an inconclusive call do not appear. A call without a number means that no potency is given here. The source made the active and inactive calls. Unless noted, calls follow the shape of the dose curve; as a rule, active = well fitted curve in the direction sought with a large enough effect; inconclusive = small, poorly fitted or top-dose-only effect, or another doubt; inactive = no such curve, though single readings can be large; an effect the other way counts as inactive or inconclusive.
# Assays:
# [1] = Identifying Small Molecule Inhibitors of Pancreatic Cancer Stem Cells (SN12C, Adherent) (AID 1259358); conditions: viability/growth inhibition; series mostly up to 46.1 µM;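 also: cell survival measured after 48 h of compound exposure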
# Procedure, shortened: (§1)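 Spheroids grown 14 days in stem cell media on hydrogel-coated nonadherent plates; 2D lines seeded directly. Compounds added after 4 h attachment, 48 h at 37C, 5% CO2; CellTiter-Glo luminescence normalized to DMSO (no inhibition) and no-cell wells (full inhibition).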
# [2] = Identifying Small Molecule Inhibitors of Pancreatic Cancer Stem Cells (SN12C, Spheroid) (AID 1259360); conditions: Potency: SN12C spheroid viability; series mostly up to 46.1 µM
# Procedure, shortened: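 Monolayer and spheroid cultures are compared. Spheroids form over 14 days in stem cell medium on hydrogel-coated low-attachment plates, then are exposed to compound for 48 h before CellTiter-Glo luminescence.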
# [3] = Identifying Small Molecule Inhibitors of Pancreatic Cancer Stem Cells (A278, Adherent) (AID 1259361); conditions: series mostly up to 46.1 µM;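 also: viability read after 48 h compound exposure; nearly all actives have a fitted effect of over 35% in size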
# Procedure, shortened: as §1
# [4] = P-glycoprotein substrates identified in KB-8-5-11 adenocarcinoma cell line, qHTS therapeutic library screen (AID 1346987); conditions: KB-8-5-11 (P-gp overexpressing) viability, CellTiter-Glo, 72 h; series mostly up to 44.5 µM; also: nearly all actives have a fitted effect of over 65% in size; also: potency is read from the fitted curve at half-maximal effect
# Procedure, shortened: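 KB-8-5-11, a colchicine-selected P-gp-overexpressing KB-3-1 subline, was grown without colchicine for the assay. Cells were seeded at 500 cells/well, dosed in concentration-response and incubated 72 h at 37 degree C, 5% CO2. Viability was read by CellTiter-Glo luminescence.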
# [5] = Identifying Small Molecule Inhibitors of Pancreatic Cancer Stem Cells (Panc1, Adherent) (AID 1259362); conditions: Potency: viability; series mostly up to 46.1 µM;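 also: compound exposure lasted 48 h before the viability read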
# Procedure, shortened: as §1
# [6] = P-glycoprotein substrates identified in KB-3-1 adenocarcinoma cell line, qHTS therapeutic library screen (AID 1346986); conditions: KB-3-1 parental cells viability, CellTiter-Glo, 72 h; series mostly up to 44.5 µM; also: nearly all actives have a fitted effect of over 60% in size
# Procedure, shortened: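 KB-3-1 parental and colchicine-selected P-gp-overexpressing KB-8-5-11 cells (colchicine omitted during assay), 500 cells/well, dosed in dose-response for 72 h at 37 °C; CellTiter-Glo luminescence. Cytotoxic: curve class -1.1 to -2.4, max response >50%, AC50 < 10 uM.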
# [7] = Natriuretic polypeptide receptor (hNpr1) antagonism - Pilot counterscreen GloSensor control cell line (AID 1347045; calls by dose curve); conditions: HEK293 cGMP GloSensor cells, SNP-stimulated luminescence, 20 min; series mostly up to 38.3 µM
# Procedure, shortened: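 HEK293 cGMP GloSensor cells preloaded 2 h with 2% GloSensor reagent, then compound 30 min before baseline luminescence read. Stimulated with 50 uM sodium nitroprusside, 20 min at room temperature, then read again; counterscreen for Npr1 antagonism.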
smiles,measurement,setting,value
C[C@]12CC[C@H](O)CC1=CC[C@@H]1[C@H]2CC[C@]2(C)C(c3cccnc3)=CC[C@H]12,Potency,[1],inactive
same,Potency,[2],inactive
same,IC50 (viability decrease),[3],inactive
same,Potency,[4],inactive
Nc1nccc(-c2ccc3noc(-c4ccc(Cl)cc4)c3c2)n1,Potency,[1],inactive
same,Potency,[2],inactive
same,Potency,[4],inactive
Cn1cc(-c2ccc3nnc(C(F)(F)c4ccc5ncccc5c4)n3n2)cn1,Potency,[1],inactive
same,IC50 (viability decrease),[3],inactive
same,Potency,[4],inactive
CCN(c1ccccc1)c1cc(NC)[n+](C)c(C)n1,Potency,[1],inactive
same,IC50 (viability decrease),[3],inactive
same,Potency,[4],inactive
O=C(O)[C@@H](c1ccc(OCc2ccc3ccccc3n2)cc1)C1CCCC1,Potency,[1],inactive
same,Potency,[2],inactive
same,Potency,[4],inactive
Cc1cccc(-c2nn(C(=S)Nc3ccccc3)cc2-c2ccnc3ccccc23)n1,Potency,[1],inactive
same,Potency,[5],inactive
same,Potency,[6],inactive
same,Potency,[4],inactive
COc1cc2c(cc1OC)CN(CCc1ccc(NC(=O)c3cccc4c(=O)c5cccc(OC)c5[nH]c34)cc1)CC2,Potency,[1],inactive
same,Potency,[2],inactive
same,IC50 (viability decrease),[3],10.5 µM (active)
same,Potency,[4],inactive
Cc1cnc(Nc2ccc(OCCN3CCCC3)cc2)nc1Nc1cccc(S(=O)(=O)NC(C)(C)C)c1,Potency,[1],inactive
same,Potency,[2],inactive
same,IC50 (viability decrease),[3],inactive
same,Potency,[4],inactive
COc1ccc(-c2oc3cc(OC)ccc3c2C(=O)c2ccc(C#N)cc2)cc1,Potency,[1],inactive
same,Potency,[2],inactive
same,Potency,[6],inactive
same,Potency,[4],inactive
c1ccc(-c2nn3c(c2-c2ccnc4cc(OCCN5CCOCC5)ccc24)CCC3)nc1,Potency,[1],inactive
same,Potency,[6],inactive
CC(C)C[C@H](NC(=O)[C@@H](O)[C@H](N)Cc1ccccc1)C(=O)O,Potency,[1],inactive
same,IC50 (viability decrease),[3],inactive
same,Potency,[4],23.5 µM (active)
same,outcome,[7],inactive
CN(C)c1ccc(C2Nc3ccc4ccccc4c3C3=C2C(=O)CC(C)(C)C3)cc1Br (stereo unspecified),Potency,[1],inactive
same,Potency,[2],inactive
same,Potency,[4],inactive

# Reference: PubChem BioAssay (NCATS)
